# Among all 340,000 compounds or so, about 700 (0.21%) were called active. The sample as a whole holds a higher share of actives than the screen did. A number with no mark means an inactive call. Cut-off read from the data, not from the text of the source: active = inhibition above about 22% (passing the limit was not always enough); inactive = the rest.
# Target: Mu-type opioid receptor (Homo sapiens) + Delta-type opioid receptor (Homo sapiens) (UniProt P35372+P41143)
# Assay: inverse agonists of MOR-DOR heterodimerization, primary screen, cell-based, luminescence (AID 504357);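 note: 0% = cells with DMSO and 100% = wells without cells with DMSO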
# Details: cell-based MOR-DOR heterodimer luminescence, inverse agonism; at 9.3 µM; active compounds read high
# Chain of Mu-type opioid receptor (Homo sapiens) + Delta-type opioid receptor (Homo sapiens) (P35372 whole entry, looked up): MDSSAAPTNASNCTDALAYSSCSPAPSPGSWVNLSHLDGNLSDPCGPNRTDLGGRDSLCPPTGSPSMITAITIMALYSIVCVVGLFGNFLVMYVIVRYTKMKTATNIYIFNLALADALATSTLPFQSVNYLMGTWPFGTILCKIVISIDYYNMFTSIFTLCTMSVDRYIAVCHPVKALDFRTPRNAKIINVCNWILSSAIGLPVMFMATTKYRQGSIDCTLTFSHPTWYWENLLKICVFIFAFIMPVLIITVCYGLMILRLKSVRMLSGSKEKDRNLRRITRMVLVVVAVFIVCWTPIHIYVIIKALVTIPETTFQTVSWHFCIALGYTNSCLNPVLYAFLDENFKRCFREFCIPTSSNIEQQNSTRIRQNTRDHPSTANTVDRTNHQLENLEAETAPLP
# Chain of Mu-type opioid receptor (Homo sapiens) + Delta-type opioid receptor (Homo sapiens) (P41143 whole entry, looked up): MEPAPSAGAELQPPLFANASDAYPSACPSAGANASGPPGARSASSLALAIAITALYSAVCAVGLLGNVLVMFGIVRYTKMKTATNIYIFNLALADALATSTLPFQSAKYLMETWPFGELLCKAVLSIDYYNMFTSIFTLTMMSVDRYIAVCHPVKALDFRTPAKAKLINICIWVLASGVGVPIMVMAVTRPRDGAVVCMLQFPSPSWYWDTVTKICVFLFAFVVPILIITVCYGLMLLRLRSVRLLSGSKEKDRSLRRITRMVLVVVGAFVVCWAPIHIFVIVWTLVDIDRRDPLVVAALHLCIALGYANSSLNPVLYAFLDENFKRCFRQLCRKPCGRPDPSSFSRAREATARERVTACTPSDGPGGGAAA
row,Structure (SMILES),inhibition
1,NS(=O)(=O)c1ccc(N=Nc2c(O)[nH]c3ccc(Br)cc23)cc1,16.9%
2,Oc1[nH]c2ccccc2c1N=Nc1c(F)c(F)c(F)c(F)c1F,13.1%
3,O=C1C[C@@H]2c3c(cccc3CN1Cc1ccccc1)C[C@@H](O)[C@H]2O,1.13%
4,O=C(NC1CCCCCCC1)c1cccs1,-15.7%
5,Cc1ccc(S(=O)(=O)Oc2ccc(/C=N/NC(=O)c3c(Cl)cnn3C)cc2)cc1,6.6%
6,CC(OC(=O)CN1C(=O)c2ccccc2C1=O)C(=O)c1ccccc1 (stereo not given),9.57%
7,CCc1noc(C)c1C(=O)N1CCN(S(=O)(=O)c2cccc(C(F)(F)F)c2)CC1,9.18%
8,CCOc1ccc(NC(=O)CN(C)CC(=O)NC(C)c2ccccc2)cc1OCC (stereo not given),1.67%
9,Cc1cc(OC(=O)c2ccccc2)c([N+](=O)[O-])c(=O)[nH]1,-3.39%
10,O=C(Cc1c(Cl)cccc1Cl)NC1CC1,1.58%
11,CC(C)(C)SCCSC1=CC(=O)CC(c2ccccc2)C1 (stereo not given),-50%
12,Cc1cccc2c1N(CCOc1ccccc1)C(=O)C2=O,55.7% (active)
13,CN(c1ccccc1)S(=O)(=O)c1cc(C(=O)N2CCN(c3ncccn3)CC2)ccc1Cl,2.36%
14,Cc1cc(C)cc(NC(=O)C2CCCN2S(=O)(=O)c2cccc3cccnc23)c1 (stereo not given),7.78%
15,Cc1ccc2c(c1)C(O)(CC(=O)c1cccc(-n3cccc3)c1)C(=O)N2 (stereo not given),17.9%
16,COc1cccc(C(CC(=O)NCCN2CCOCC2)NS(=O)(=O)c2ccc(C)cc2)c1OC (stereo not given),4.11%
17,CCOc1ccc(S(=O)(=O)N2CCCC(C(=O)N3CCC(C(N)=O)CC3)C2)cc1Cl (stereo not given),5.16%
18,O=C(NCCSc1ncc(-c2ccccc2)[nH]1)c1ccco1,13.1%
19,CC1CC2=C(CC1/C=N/NC(N)=S)C(C)(C)CCC2 (stereo not given),-16.2%
20,Cc1cccc(-n2c(Cc3cc(=O)[nH]c(=O)[nH]3)nnc2SCC(=O)Nc2cccc(C(F)(F)F)c2)c1,-3.78%
21,COC(=O)c1scc(C)c1NC(=O)CSc1ccc(Cl)cc1,0.66%
22,C=CCN1C(=O)C(O)(CC(=O)c2ccc(Cl)cc2)c2ccccc21 (stereo not given),12%
23,COc1cc(C(=O)OCC(=O)N(CC(C)C)C2CCS(=O)(=O)C2)ccc1OCC(C)C (stereo not given),12.3%
24,O=C1C(=O)N(c2ccccc2)c2ccccc21,47.8% (active)

row,Structure (SMILES),inhibition
1,Cc1c(C(=O)N(Cc2ccccc2)Cc2cccnc2)cnn1-c1ccc(F)cc1,15.9%
2,O=C(CCc1nc2sc3c(c2c(=O)[nH]1)CCCC3)NCC(=O)Nc1ccccc1Br,17%
3,COc1ccccc1CN1CCCC(N2CCN(c3ccc(F)cc3)CC2)C1 (stereo not given),8.79%
4,Cc1cc(C)c(S(=O)(=O)n2cc(C(C)C(N)C(=O)O)c3ccccc32)c(C)c1 (stereo not given),8.06%
5,COc1ccccc1C(=O)NC(=O)COC(=O)c1ccco1,3.92%
6,CC(c1cccnc1)N(CCN(C)C)C(=O)Nc1ccc(Cl)c(Cl)c1 (stereo not given),-197%
7,Cc1ccc(NNC(=O)c2cccs2)cc1Cl,53.4% (active)
8,Cn1nc([N+](=O)[O-])nc1Sc1ccc(C(C)(C)C)cc1,-22.7%
9,O=S(=O)(c1ccc(Br)c2ccccc12)N1CCOCC1,15.2%
10,CN(C)CCn1c2c(c(SCC(=O)NCc3ccccc3)nc1=O)CCC2,-0.58%
11,CCSC1=NCCN1S(=O)(=O)c1ccc(F)cc1,2.33%
12,Cc1cccc(N=Nc2c(O)[nH]c3ccc(F)cc23)c1,33% (active)
13,O=C1CCC(=O)N(O)CCCCCNC(=O)CCC(=O)N(O)CCCCCNC(=O)CCC(=O)N(O)CCCCCN1,8.42%
14,CC(NC(=O)c1ccccc1)C(=O)Nc1ccccc1 (stereo not given),19.2%
15,COC(=O)Cc1c(-c2[nH]c3ccccc3c2CC(=O)OC)[nH]c2ccccc12,42.2% (active)
16,Cc1ccc(S(=O)(=O)N2CCOCC2)cc1C(=O)NC(=S)N(Cc1ccccc1)C(C)C,20%
17,CC(C)(C)c1nnc(NC(=O)C2c3ccccc3Oc3ccccc32)s1,-37%
18,O=C(Nc1cccc(Br)c1)C1CC(=O)N(C2CCCC2)C1 (stereo not given),-5.3%
19,CCCCCC(=O)NC(=S)NNC(=O)c1ccc([N+](=O)[O-])cc1,-3.86%
20,O=C1C(Cc2ccc(O)cc2)NC(=S)N1Cc1ccccc1 (stereo not given),17.3%
21,C=CCN1C(=O)C(O)(CC(=O)c2ccccn2)c2ccccc21 (stereo not given),15.1%
22,CC(C)NC(=O)CSc1nnc(COc2ccccc2Cl)o1,16.3%
23,CN(C)/C=C1/Nc2ccccc2C1=O,34.7% (active)
24,Cc1ccc(Cc2nnc(SCC(=O)Nc3ccc(C)cc3C)[nH]c2=O)cc1,-25.8%

row,Structure (SMILES),inhibition
1,CCOc1ccc(S(=O)(=O)NCCC(=O)N2CCCCCCC2)cc1,-1.55%
2,CSc1ccc(Cl)c(C(=O)OCC(=O)N2CCNC2=O)c1,16.2%
3,CCOC(=O)C1CCN(C(=O)CN2C(=O)c3cccnc3Oc3ccc(C)cc32)CC1,20%
4,COc1ccc(N2CC(NS(=O)(=O)c3ccc4ccccc4c3)CC2=O)cc1 (stereo not given),7.42%
5,CN(C)c1cc(N)c2ccccc2n1 (tested in a mixture with another compound),9.35%
6,Cc1cccc(N(C)C(=O)c2cc(S(=O)(=O)N3CCCCC3)c[nH]2)c1,-2.65%
7,Cc1ccc(NC(=O)c2cccs2)cc1S(=O)(=O)N(C)C,0.25%
8,Cc1nc2c(-c3ccc(F)cc3)c(C)nn2c(C)c1CCC(=O)N1CCN(c2ccccn2)CC1,8.06%
9,CC(C)c1ccc(S(=O)(=O)N2CCN(C(=O)c3ccc(N4CCCC4)c([N+](=O)[O-])c3)CC2)cc1,19.3%
10,Cc1ccccc1NC(=O)c1cc(S(=O)(=O)N2CCOCC2)cs1,4.89%
11,Cc1cc(/C=C2/SC(=O)N(CC(=O)OC(C)C)C2=O)c(C)n1C,5.02%
12,O=C(O)c1ccc(S(=O)(=O)N2CCOCC2)o1,-0.55%
13,Cc1cccc(-n2c(SCC(N)=O)nc3c(c2=O)C2(CCCCC2)Cc2ccccc2-3)c1,-5.65%
14,CN(C)/C=C1\C=C(c2ccccc2)OC1=O,5.39%
15,Cc1ccc2nc(SCc3nnc(-c4ccccc4[N+](=O)[O-])o3)c(C#N)cc2c1,13%
16,Cc1ccc(-n2nc(-c3ccco3)cc2C(=O)NCc2cccnc2)cc1,10.7%
17,CCC1Nc2ncnc(N3CCN(c4ccccc4)CC3)c2N(Cc2ccc(Cl)cc2)C1=O (stereo not given),72.3% (active)
18,Cc1ccc(Oc2cc(NC(=O)CCCn3nc(C)c([N+](=O)[O-])c3C)cc([N+](=O)[O-])c2)cc1,-12.5%
19,Cc1nccn1CCC1CCCCN1C(=O)CCc1nnc(-c2ccsc2)o1 (stereo not given),11.7%
20,COC(=O)[C@H]1Cc2cnoc2C[C@]1(C)C(=O)O,8.29%
21,COc1ccc(NC(=O)CSc2nnc(Cc3ccccc3)c(=O)n2N)cc1,4.15%
22,Cc1ccccc1NC(=O)CSC1=NCCN1,6.55%
23,COC(=O)C1=C(C(=O)OC)[C@@H]2N(C)c3ccccc3[C@@]23C[C@@H](C(=O)OC)N(C(=O)c2ccco2)C3=N1,7.48%
24,Cc1cc(=O)oc2c1c(C)nn2-c1ccc(Cl)cc1,11%

row,Structure (SMILES),inhibition
1,COc1ccccc1N1CCN(CC(=O)Nc2ccnn2C2CCCC2)CC1,0.88%
2,CSCCC(NC(=O)COc1ccccc1)C(=O)OCCOc1ccc(Br)cc1 (stereo not given),-28.3%
3,Cn1c(=S)sc2ccc3ccccc3c21,-28.3%
4,CCOC(=O)N1CCN(C(=O)c2ccccc2N(Cc2ccccc2)S(=O)(=O)c2ccc(OC)cc2)CC1,-2.13%
5,CCc1c(C)sc(NC(=O)OC)c1C(=O)N1CCOCC1,5.54%
6,Cc1cccc(NC(=O)NC2(C)CCS(=O)(=O)C2)c1 (stereo not given),-1.39%
7,CCCCC(=O)NNC(=S)NC(=O)C(c1ccccc1)c1ccccc1,27.8% (active)
8,Cc1ccc(S(=O)(=O)NC[C@H]2O[C@@H](n3cnc4c(N)ncnc43)[C@H](O)[C@@H]2O)s1,16.3%
9,CCN(CC)C(=O)CN(c1cccc(OC)c1)S(=O)(=O)c1ccc(C)cc1,13%
10,Cc1cc(C)cc(N)c1,14.8%
11,Cc1cc(C)c(S(=O)(=O)N2CCC(C(=O)OCc3c(C)noc3C)CC2)c(C)c1,6.69%
12,CCCCCCCCCCCCN1[C@@H](CC(C)=O)c2cc(F)cc(F)c2S1(=O)=O,8.79%
13,COc1ccc(-c2ccc(CNCCCN3CCOCC3)o2)cc1Cl,-3.74%
14,O=C1C(=O)N(CC2COc3ccccc3O2)c2ccccc21 (stereo not given),35.1% (active)
15,COC(=O)C1(CCSC)NC(c2ccc(OC)cc2OC)C2C(=O)N(c3cccc(C(C)=O)c3)C(=O)C21 (stereo not given),15.3%
16,CC1CCCC(N2CCN(C(=O)c3ccc(F)cc3)CC2)C1 (stereo not given),1.43%
17,CCNC(=S)NNC(=O)Cc1ccccc1,2.92%
18,COc1c(C=O)c(CCN(C)C(=O)c2ccc(F)cc2)cc2c1OCO2,9.88%
19,CCN1CC=C2C(C#N)=C(N)C(C#N)(C#N)[C@H](c3ccoc3)[C@H]2C1,-33.3%
20,Cc1cccc(C)c1NC(=O)CN(C)C(=O)CCC(=O)c1ccccc1,3.3%
21,CN(c1ccccc1)S(=O)(=O)c1ccc(NC(=O)COc2ccccc2)cc1,31.1% (active)
22,COc1ccc(CC(=O)OC(C)C(=O)Nc2ccc(S(N)(=O)=O)cc2)cc1 (stereo not given),6.12%
23,Cc1ccc(Nc2nnc(SC(C)C(=O)NC3CC3)s2)cc1 (stereo not given),5.95%

# Source: PubChem BioAssay AID504357 (The Scripps Research Institute Molecular Screening Center, 2011)
